The whole screen tested about 370,000 compounds, of which about 4,100 (1.1%) were called active.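 Rule for the calls: active = inhibition above the mean over all tested compounds plus 3 SD (cut at about 3.6% in these data); inactive = the rest.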 The entries come from a sample that favours actives as a whole.
Experiment: relief of DAX-1 repression of SF-1 activity – cell-based, luminescence, SF-1 (NR5A1), full-length DAX-1, primary screen (AID 652010);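 note: 0% = DAX-1 cells with DMSO and 100% = cells lacking DAX-1 with DMSO; higher inhibition means more luminescence from relief of DAX-1 repression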
Conditions: HEK293T StAR-luciferase reporter, SF-1/DAX-1 repression relief; at 6.8 µM; hits give high values

| SMILES | inhibition |
| --- | --- |
| COc1ccc(C#CCNCc2ccc(OC)cc2OC)cc1 | -1.39% (inactive) |
| O=S1(=O)c2c(cccc2N2CCCC2)O[C@H](COCc2ccccc2)CN1C1CC1 | -1.16% (inactive) |
| CCCCSc1nnc(-c2ccc(NC(=O)CC)cc2)n1C | -0.29% (inactive) |
| CCn1c2ccccc2c2cc(NC(=O)CSc3nnc(-c4ccccc4)n3-c3ccc(C)cc3)ccc21 | -0.77% (inactive) |
| Nc1nc2c(ncn2[C@@H]2O[C@H](CNCc3ccc(OCCCN4CCOCC4)cc3)[C@@H](O)[C@H]2O)c(=O)[nH]1 | 1.17% (inactive) |
| Cc1ccc2nc(-c3ccc(NC(=O)CN(C)S(=O)(=O)c4ccccc4)cc3)sc2c1 | 3.65% (active) |
| COc1ccc(C2Nc3ccccc3C(=O)N2c2ccc(Cl)cc2)cc1Cn1cc([N+](=O)[O-])cn1 (stereo not given) | 3.84% (active) |
| O=C(CSc1nc2sc3c(c2c(=O)n1-c1ccccc1)CCCC3)NN=Cc1ccc(OCc2ccccc2)cc1 | 0.1% (inactive) |
| O=C(OC12CCCN(C1)/C(=C/c1cccnc1)C2)C1CCCC1 (stereo not given) | -1.73% (inactive) |
| O=C(Nc1ccccc1)Nc1nnc(COc2ccccc2F)s1 | 0.16% (inactive) |
| CCC(=O)OCCCN1C(=O)CCC12CCC(c1ccccc1)CC2 (stereo not given) | 0.13% (inactive) |
| Fc1ccc2cnc(-c3ccccc3)cc2c1 | 9.42% (active) |
| Cc1ccccc1C(=O)N[C@H](C(=O)N1CCC[C@H]1C(=O)NCc1ccccc1)C(C)C | 0.49% (inactive) |
| O=C(Nc1ccc(-n2ccnc2P(=O)(O)c2ccccc2)cc1)c1ccccc1Br | 0.24% (inactive) |
| COc1ccc([C@H]2OC(=O)C[C@H]2C(=O)N2CCN(c3ccccc3F)CC2)cc1OC | 0.35% (inactive) |
| Cc1ccc(Cn2cc(CN3[C@@H](C)COc4cc(Br)ccc4S3(=O)=O)nn2)cc1 | -0.52% (inactive) |
| O=C(O)C1C2C=CC(O2)C1C(=O)Nc1ccccn1 (stereo not given) | 0.46% (inactive) |
| COc1cc(OC)c(C(=O)NNC(=O)c2ccccc2-n2cccc2)cc1OC | 0.07% (inactive) |
| CCC(=O)Nc1ccc2c(c1)C(=O)N(C)[C@@H]1CC[C@@H](CC(=O)NCCc3ccccc3)O[C@H]1CO2 | 0.25% (inactive) |
| COc1ccc(-n2c(COc3ccc(C)cc3)nnc2SCC(=O)Nc2ccc(Oc3ccccc3)cc2)cc1 | -1.51% (inactive) |
| C=CCN1C(=O)[C@H](CC(=O)NCCCN2CCCC2=O)[C@@]2(C(=O)OCC)CCCC=C12 | 0.2% (inactive) |
| CC(CCN1CCC(C(O)(c2ccccc2)c2ccccc2)CC1)Oc1ccc([N+](=O)[O-])cc1Cl (stereo not given) | -0.6% (inactive) |
| COc1ccc(Nc2ncc(F)c(N3CCOCC3)n2)cc1 | 4.78% (active) |

| SMILES | inhibition |
| --- | --- |
| Brc1ccc(COCCc2cn(Cc3ccccc3)c3ccccc23)cc1 | 1.27% (inactive) |
| O=C(NC1CCCC1)C1CSCCS(=O)(=O)N1Cc1ccccc1 (stereo not given) | 0.54% (inactive) |
| O=C(Nc1ccc(S(=O)(=O)N2CCCCC2)cc1)c1cnccn1 | 0.17% (inactive) |
| CC(C)c1ccc(/C=C2\NC(=O)NC2=O)cc1 | 0.05% (inactive) |
| Cc1cc(OCCCC(=O)NCCN2C(=O)S/C(=C\c3cccnc3)C2=O)ccc1Cl | -0.22% (inactive) |
| COC(=O)Nc1nc2ccc(C(=O)C3CC3)cc2[nH]1 | 7.48% (active) |
| COC(=O)[C@]12C[C@H](CC(=O)NCc3ccccc3)C(=O)N(CCC3=CCCCC3)C1=C[C@H](C(C)C)O[C@@H]2C1CC1 | -1.17% (inactive) |
| S=c1[nH]nc(/C=C/c2ccccc2)o1 | -0.19% (inactive) |
| Cc1ccc(-c2nc(C3CCCN(S(=O)(=O)c4ccc(Br)s4)C3)no2)cc1 (stereo not given) | 0.62% (inactive) |
| Cc1ccc(Nc2c(F)c(F)c(F)c(F)c2C(=O)O)c(C)c1 | 0.38% (inactive) |
| Cc1ccc(NC(=O)C2(N3CCC3=O)CCCCC2)cc1 | -0.08% (inactive) |
| COc1cc(/C=N/O)ccc1OCc1ccc([N+](=O)[O-])cc1 | 4.6% (active) |
| O=C1Nc2ccccc2OC1CC(=O)N1CCCCCCC1 (stereo not given) | -0.39% (inactive) |
| Cc1ccc(NC(=O)CC2C(=O)N(Cc3ccccc3)C(=S)N2NC(=O)c2cccc(F)c2)c(C)c1 (stereo not given) | -0.22% (inactive) |
| CC(C)(C)c1csc(NC2=NS(=O)(=O)c3ccccc32)n1 | 5.84% (active) |
| Cc1nn(Cc2ccc(Cl)c(Cl)c2)c(C)c1NC(=O)c1cc(C2CC2)on1 | -1.2% (inactive) |
| COc1ccc(C(=O)C2CCCN(C(=O)c3cc(C)on3)C2)cc1F (stereo not given) | -0.49% (inactive) |
| COc1cc(OC)c(C(=O)N2CCCC2)cc1OC | -0.07% (inactive) |
| COc1ccc(-c2cn3ccsc3n2)cc1 | 4.57% (active) |
| COC(=O)C1=C(C(=O)OC)C2C=C(C(C)C)C1C(=O)C2(C)O (stereo not given) | 2.32% (inactive) |
| CC(C)(C)NS(=O)(=O)c1ccc(NC(=O)C2CCCO2)cc1 (stereo not given) | -0.07% (inactive) |
| COC(=O)c1ccc(CNC(=O)c2ccc3oc(C(C)C)nc3c2)cc1 | 4.25% (active) |
| Cn1c(SCC(=O)Nc2cccc(NC(=O)c3cccs3)c2)nnc1-c1ccncc1 | -0.42% (inactive) |

| SMILES | inhibition |
| --- | --- |
| O=C(Nc1ccn(Cc2ccccc2)n1)c1cccc(F)c1 | 4.43% (active) |
| Cc1cc(=O)[nH]c(SCC(=O)Nc2ccc(F)cc2F)n1 | 0.67% (inactive) |
| Brc1ccc(C2CC(c3ccccc3)=Nc3ccccc3N2)cc1 (stereo not given) | 3.86% (active) |
| O=C(NCCc1ccccc1)c1ccc(NC2=NC3CS(=O)(=O)CC3S2)cc1 (stereo not given) | -0.02% (inactive) |
| COc1ccccc1CCC(=O)OCC(=O)N1CCN(S(=O)(=O)c2ccc(C)cc2C)CC1 | 4.53% (active) |
| CC1CCCN(CC(O)COc2ccc3c(c2)OCO3)C1 (stereo not given) | 0.13% (inactive) |
| Cc1ccc(C(=O)N/N=C/c2sc(=O)n(Cc3cccc(C(=O)O)c3)c2Cl)cc1 | -0.16% (inactive) |
| COCCCNC(=O)COc1cc(C)c(Cl)c(C)c1 | -0.64% (inactive) |
| COc1ccc(/C=C/C(=O)OCC(=O)N2CCN(S(=O)(=O)c3ccc(C)cc3C)CC2)cc1OC | -1.45% (inactive) |
| COC(=O)c1ccc(CN2C(=O)[C@]3(OCCC=C[C@H]3C)c3c(Br)cccc32)cc1 | 1.3% (inactive) |
| Nc1c(C(=O)Nc2ccc3c(c2)OCCO3)nnn1Cc1ccccc1 | 11.8% (active) |
| CN1C(=O)C2CC(O)C(SC3CC4C(=O)N(C)C(=O)C4CC3O)CC2C1=O (stereo not given) | 0.64% (inactive) |
| Cc1sc2nc(COC(=O)C(NC(=O)c3ccc(Cl)cc3Cl)C(C)C)[nH]c(=O)c2c1C (stereo not given) | -0.03% (inactive) |
| COC(=O)C[C@@H]1CC[C@@H]2[C@@H](COc3ccc(NC(=O)Nc4ccc(F)c(F)c4)cc3C(=O)N2C)O1 | -1.81% (inactive) |
| Cc1ccc(NC(=O)Nc2cc(C)nn2-c2ccccc2)cc1 | -0.81% (inactive) |
| O=S1(=O)c2ccc(Br)cc2OC[C@H](Cc2ccccc2)N1Cc1cn(Cc2ccccc2)nn1 | 0.43% (inactive) |
| C/C(=N\Nc1nc2ccccc2[nH]1)c1cccs1 | 3.55% (inactive) |
| O=C(CNC(=O)c1ccc2ccccc2c1)Nc1ncccc1O | 1.3% (inactive) |
| O=C(Nc1ccc(NC(=O)c2cccs2)cn1)c1ccco1 | 5.96% (active) |
| COc1ccnc(C(=O)N2CCC(Oc3cccnc3)CC2)c1 | -0.42% (inactive) |
| CC(C)(C)c1ccc(S(=O)(=O)NCC2CCN(C(=O)C(=O)c3cc4ccccc4o3)CC2)cc1 | -1.6% (inactive) |
| O=C1NC(Nc2nc3ccccc3s2)(C(F)(F)F)C(=O)N1C1CCCCC1 (stereo not given) | -1.98% (inactive) |
| COc1ccc(-n2c(COc3ccccc3)nnc2SCC(=O)Nc2ccc3c(c2)OCO3)cc1 | -0.36% (inactive) |

| SMILES | inhibition |
| --- | --- |
| Cc1cccc(-n2c(O)c(C=Nc3ccccc3N)c(=O)[nH]c2=O)c1 | 3.64% (active) |
| Clc1ccc(Nc2ccc3ccccc3n2)cc1 | 2.89% (inactive) |
| O=C(CCc1ccccc1F)N1CCN(c2ccccc2)CC1 | -0.1% (inactive) |
| C#CCNC(=O)C[C@H]1C[C@@]2(C(=O)OC)C(=C[C@H](C(C)C)O[C@@H]2C2CC2)N(Cc2ccco2)C1=O | 0.65% (inactive) |
| CCOC(=O)c1csc(NC(=O)C2CCCN(S(=O)(=O)c3ccc(Cl)s3)C2)n1 (stereo not given) | -2.18% (inactive) |
| O=C(CSc1nnc(COc2ccccc2)n1-c1ccc(Cl)cc1)Nc1ccc2c(c1)OCO2 | -0.93% (inactive) |
| CN(C)[C@H]1CCN(c2cccc3c2S(=O)(=O)N2CC[C@H](C2)O3)C1 | 0.33% (inactive) |
| S=C(Nc1ccc(Cl)cc1Cl)N1CCCC1 | 2.27% (inactive) |
| COc1cc(Cl)ccc1OCc1cc(C(=O)N2CC[C@@H]3CCCC[C@H]3C2)no1 | 3.53% (inactive) |
| Cc1ccc(NC(=O)c2cnc(SCC(=O)NCC3CCCO3)n(C)c2=O)cc1 (stereo not given) | 3.81% (active) |
| Cc1nc(NC(=O)c2ccc3c(c2)OCCO3)ccc1Br | 12.7% (active) |
| COc1ccc(C2CC(c3cccs3)=Nc3ccccc3S2)cc1OC (stereo not given) | 1.16% (inactive) |
| CCC1CCc2c(sc(NC(C)=O)c2C#N)C1 (stereo not given) | -0.35% (inactive) |
| Cc1ccccc1CN1CCCCC(NC(=O)Nc2ccccc2F)C1=O (stereo not given) | -2.67% (inactive) |
| Cc1ccc(NNC(=O)C2CCC2)cc1C | 0.22% (inactive) |
| N#Cc1ccc(CSc2nnc3ccccn23)cc1 | -0.37% (inactive) |
| Cc1ccc(/C=C2\CCn3c2nc2cc(C(=O)O)ccc2c3=O)c(C)c1 | -0.46% (inactive) |
| CC(CCN1CCC(C(O)(c2ccccc2)c2ccccc2)CC1)Oc1ccc(Cl)cc1 (stereo not given) | 0.18% (inactive) |
| c1ccc2[nH]c(-c3nc4ccccc4[nH]3)nc2c1 | 5.77% (active) |
| CN(C)CC(=O)N[C@@H]1C[C@@H]2O[C@H](CO)CC[C@@H]2O[C@@H]1CCc1ccc(C#Cc2ccccc2)cc1 | -1.24% (inactive) |
| O=C(NCc1ccc(Cl)cc1)C1CCCN(c2nc3ccccc3o2)C1 (stereo not given) | 0.95% (inactive) |
